Source: PubChem BioAssay (Tox21)
Values joined by “and” are separate entries in the source; they are usually repeats but may differ in a detail not shown here. Equal values may be shown once. Records with an inconclusive call do not appear. Entries that show only a call come without a potency. The source holds several records for some structures; these can differ, active in one and inactive in another. Active and inactive are the calls of the source. Calls come from the whole dose curve; as a rule, active = well fitted curve in the direction sought with a large enough effect in the repeat runs; inconclusive = weak or mixed curves; inactive = no such curve, though single readings can be large; an effect the other way counts as inactive or inconclusive.

Tests used:
[1] = biological target: Cytochrome P450 2D6 (Homo sapiens) (UniProt P10635); test: Cytochrome P450 Family 2 Subfamily D Member 6 (CYP2D6) small molecule antagonists: luciferase reporter qHTS assay (AID 1671196); note: nearly all actives have a fitted effect of over 50% in size; note: potency is the fitted concentration of half-maximal effect
Procedure, shortened: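 Inhibition of CYP2D6 was gauged by loss of luminescence, since light produced tracks the luciferin generated from a proluciferin substrate. A 10 min room-temperature preincubation preceded 1 h NADPH-supported turnover.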

[2] = biological target: Cytochrome P450 2C19 (Homo sapiens) (UniProt P33261); test: Cytochrome P450 Family 2 Subfamily C Member 19 (CYP2C19) small molecule antagonists: luciferase reporter qHTS assay (AID 1671197); note: nearly all actives have a fitted effect of over 65% in size; note: potency is the fitted concentration of half-maximal effect
Procedure, shortened: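 Light output is proportional to CYP2C19 activity: proluciferin substrate is converted to luciferin, then detected by a luciferin detection reagent that also stops the 1 h, 37C NADPH-driven reaction. Ketoconazole serves as positive control.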

[3] = biological target: Cytochrome P450 2C9 (Homo sapiens) (UniProt P11712); test: Cytochrome P450 Family 2 Subfamily C Member 9 (CYP2C9) small molecule antagonists: luciferase reporter qHTS assay (AID 1671198); note: nearly all actives have a fitted effect of over 50% in size; note: potency is the fitted concentration of half-maximal effect
Procedure, shortened: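 CYP2C9 activity was measured with a P450-Glo proluciferin substrate. Enzyme–substrate mix was held with compound for 10 min at room temperature, then NADPH regeneration solution was added for 1 h at 37C. Luciferin product was read as luminescence.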

[4] = biological target: Cytochrome P450 1A2 (Homo sapiens) (UniProt P05177); test: Cytochrome P450 Family 1 Subfamily A Member 2 (CYP1A2) small molecule antagonists: luciferase reporter qHTS assay (AID 1671199); note: nearly all actives have a fitted effect of over 50% in size; note: potency is the fitted concentration of half-maximal effect
Procedure, shortened: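 Signal from luciferin formed by CYP1A2 from a proluciferin substrate is read as luminescence, expressed in relative luminescence units. Compounds sit with enzyme 10 min, NADPH-driven reaction runs 1 h, all at room temperature.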

[5] = biological target: Voltage-gated inwardly rectifying potassium channel KCNH2 (Homo sapiens) (UniProt Q12809); test: Human Ether-a-go-go-Related Gene (hERG) channel small molecule antagonists: fluorescence cell-based qHTS assay (AID 1671200); note: nearly all actives have a fitted effect of over 50% in size; note: potency is the fitted concentration of half-maximal effect
Procedure, shortened: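 hERG-U2OS cells plated overnight at 37 C, loaded with FluxOR II dye 1 h at RT in dark; after 10 min, thallium stimulus added. Fluorescence (480/540 nm) read kinetically for 2 min at 1 s intervals.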

[6] = biological target: Cytochrome P450 3A4 (Homo sapiens) (UniProt P08684); test: Cytochrome P450 Family 3 Subfamily A Member 4 (CYP3A4) small molecule antagonists: luciferase reporter qHTS assay (AID 1671201)
Procedure, shortened: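 P450-Glo CYP3A4 luminescent assay: compounds preincubated 10 min at room temperature with enzyme and proluciferin substrate, NADPH regeneration added, 1 h room-temperature reaction, stopped with luciferin detection reagent; luminescence read after 20 min. Ketoconazole positive control.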

Cytochrome P450 2D6 (Homo sapiens), sequence (P10635 whole entry, looked up): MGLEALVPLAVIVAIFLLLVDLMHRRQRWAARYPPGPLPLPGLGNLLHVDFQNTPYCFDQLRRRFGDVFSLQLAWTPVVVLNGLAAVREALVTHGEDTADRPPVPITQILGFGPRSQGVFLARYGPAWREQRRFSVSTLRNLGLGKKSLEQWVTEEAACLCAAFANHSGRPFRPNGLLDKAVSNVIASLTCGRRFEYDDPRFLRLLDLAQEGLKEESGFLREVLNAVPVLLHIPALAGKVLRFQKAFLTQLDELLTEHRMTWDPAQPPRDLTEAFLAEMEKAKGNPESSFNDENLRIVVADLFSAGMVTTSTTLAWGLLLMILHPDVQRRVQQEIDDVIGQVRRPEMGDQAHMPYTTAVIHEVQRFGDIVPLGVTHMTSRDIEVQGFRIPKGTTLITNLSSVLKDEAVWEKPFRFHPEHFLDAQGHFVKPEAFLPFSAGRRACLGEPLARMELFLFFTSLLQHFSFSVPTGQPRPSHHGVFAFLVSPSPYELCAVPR
Cytochrome P450 1A2 (Homo sapiens), sequence (P05177 whole entry, looked up): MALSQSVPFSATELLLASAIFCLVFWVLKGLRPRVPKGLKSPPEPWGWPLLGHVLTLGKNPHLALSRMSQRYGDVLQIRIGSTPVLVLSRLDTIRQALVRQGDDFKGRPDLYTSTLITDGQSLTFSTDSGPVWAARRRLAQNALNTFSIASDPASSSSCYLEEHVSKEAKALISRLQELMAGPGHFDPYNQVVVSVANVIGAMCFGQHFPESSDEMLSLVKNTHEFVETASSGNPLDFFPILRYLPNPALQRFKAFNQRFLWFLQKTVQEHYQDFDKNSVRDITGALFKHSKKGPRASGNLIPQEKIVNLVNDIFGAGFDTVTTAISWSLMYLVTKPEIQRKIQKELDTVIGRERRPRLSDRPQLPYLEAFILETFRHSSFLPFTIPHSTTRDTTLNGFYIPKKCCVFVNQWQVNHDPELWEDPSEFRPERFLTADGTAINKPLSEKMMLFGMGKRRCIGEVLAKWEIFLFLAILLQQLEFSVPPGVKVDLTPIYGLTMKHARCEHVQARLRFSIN
Cytochrome P450 2C19 (Homo sapiens), sequence (P33261 whole entry, looked up): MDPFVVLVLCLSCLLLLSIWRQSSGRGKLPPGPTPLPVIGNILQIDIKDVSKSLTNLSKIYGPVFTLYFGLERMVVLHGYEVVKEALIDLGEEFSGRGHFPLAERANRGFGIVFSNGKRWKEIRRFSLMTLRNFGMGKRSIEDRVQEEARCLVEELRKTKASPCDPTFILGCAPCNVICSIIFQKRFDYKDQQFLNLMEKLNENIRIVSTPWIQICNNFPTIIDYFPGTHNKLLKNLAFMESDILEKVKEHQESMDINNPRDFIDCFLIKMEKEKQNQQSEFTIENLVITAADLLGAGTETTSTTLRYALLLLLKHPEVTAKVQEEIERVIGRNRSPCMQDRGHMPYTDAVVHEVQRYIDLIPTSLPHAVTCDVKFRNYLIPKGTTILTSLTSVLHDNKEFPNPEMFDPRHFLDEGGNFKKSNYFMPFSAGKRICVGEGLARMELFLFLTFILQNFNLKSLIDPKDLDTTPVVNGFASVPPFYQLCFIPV
Cytochrome P450 2C9 (Homo sapiens), sequence (P11712 whole entry, looked up): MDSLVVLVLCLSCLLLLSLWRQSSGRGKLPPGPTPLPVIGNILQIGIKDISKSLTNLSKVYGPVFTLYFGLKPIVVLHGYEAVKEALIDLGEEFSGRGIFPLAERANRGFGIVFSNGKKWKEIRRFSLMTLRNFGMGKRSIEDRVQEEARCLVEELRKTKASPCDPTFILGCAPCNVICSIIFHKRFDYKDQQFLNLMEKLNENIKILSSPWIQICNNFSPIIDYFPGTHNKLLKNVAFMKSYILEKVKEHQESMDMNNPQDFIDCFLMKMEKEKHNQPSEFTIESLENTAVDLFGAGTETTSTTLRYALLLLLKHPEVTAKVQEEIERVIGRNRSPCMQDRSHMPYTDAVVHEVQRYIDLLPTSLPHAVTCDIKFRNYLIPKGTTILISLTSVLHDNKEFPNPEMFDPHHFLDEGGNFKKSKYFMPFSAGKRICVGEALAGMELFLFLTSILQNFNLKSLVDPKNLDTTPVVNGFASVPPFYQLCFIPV
Voltage-gated inwardly rectifying potassium channel KCNH2 (Homo sapiens), sequence (Q12809 whole entry, looked up): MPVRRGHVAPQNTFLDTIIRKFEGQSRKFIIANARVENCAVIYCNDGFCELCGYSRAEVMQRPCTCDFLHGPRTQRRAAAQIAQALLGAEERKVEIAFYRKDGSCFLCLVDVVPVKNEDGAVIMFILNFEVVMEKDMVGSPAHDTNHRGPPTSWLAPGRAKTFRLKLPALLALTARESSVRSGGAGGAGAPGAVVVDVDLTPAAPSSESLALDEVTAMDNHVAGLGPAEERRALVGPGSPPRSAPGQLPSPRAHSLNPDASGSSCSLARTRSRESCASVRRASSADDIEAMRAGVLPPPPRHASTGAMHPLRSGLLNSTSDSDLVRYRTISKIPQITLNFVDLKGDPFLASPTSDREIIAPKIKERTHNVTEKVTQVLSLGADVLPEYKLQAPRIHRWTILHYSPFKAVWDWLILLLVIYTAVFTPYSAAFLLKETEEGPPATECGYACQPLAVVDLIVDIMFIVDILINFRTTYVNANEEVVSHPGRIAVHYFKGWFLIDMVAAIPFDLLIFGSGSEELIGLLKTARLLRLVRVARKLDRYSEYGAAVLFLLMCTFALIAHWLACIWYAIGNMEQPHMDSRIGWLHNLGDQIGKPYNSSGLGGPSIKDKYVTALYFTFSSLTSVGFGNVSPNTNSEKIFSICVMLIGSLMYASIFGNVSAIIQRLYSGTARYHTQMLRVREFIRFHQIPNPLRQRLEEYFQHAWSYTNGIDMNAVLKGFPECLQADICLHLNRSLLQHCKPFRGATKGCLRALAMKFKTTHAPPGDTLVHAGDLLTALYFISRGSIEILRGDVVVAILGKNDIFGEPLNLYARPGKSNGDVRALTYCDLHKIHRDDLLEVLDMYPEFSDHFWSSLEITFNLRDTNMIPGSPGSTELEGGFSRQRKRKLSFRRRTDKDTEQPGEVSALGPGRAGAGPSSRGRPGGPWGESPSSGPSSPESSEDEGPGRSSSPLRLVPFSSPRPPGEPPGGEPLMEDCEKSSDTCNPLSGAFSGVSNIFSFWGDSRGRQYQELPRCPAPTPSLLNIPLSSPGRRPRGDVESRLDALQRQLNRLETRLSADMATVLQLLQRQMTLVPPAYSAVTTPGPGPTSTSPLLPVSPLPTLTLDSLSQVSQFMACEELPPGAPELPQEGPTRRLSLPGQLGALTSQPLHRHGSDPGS
Cytochrome P450 3A4 (Homo sapiens), sequence (P08684 whole entry, looked up): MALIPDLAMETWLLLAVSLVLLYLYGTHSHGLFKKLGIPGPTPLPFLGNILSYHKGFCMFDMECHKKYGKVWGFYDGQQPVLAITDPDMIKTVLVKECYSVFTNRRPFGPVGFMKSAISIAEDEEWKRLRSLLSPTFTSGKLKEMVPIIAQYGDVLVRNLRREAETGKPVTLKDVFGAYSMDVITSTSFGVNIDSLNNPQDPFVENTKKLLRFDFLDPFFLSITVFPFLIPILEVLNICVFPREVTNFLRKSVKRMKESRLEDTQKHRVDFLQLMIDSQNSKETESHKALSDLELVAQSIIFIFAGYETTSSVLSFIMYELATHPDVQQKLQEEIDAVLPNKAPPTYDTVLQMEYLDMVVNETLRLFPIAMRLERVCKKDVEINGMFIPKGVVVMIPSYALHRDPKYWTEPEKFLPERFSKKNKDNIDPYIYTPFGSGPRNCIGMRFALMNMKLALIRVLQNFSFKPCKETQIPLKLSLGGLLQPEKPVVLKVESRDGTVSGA

| SMILES | Potency [1] | Potency [2] | Potency [3] | Potency [4] | Potency [5] | Potency [6] |
| --- | --- | --- | --- | --- | --- | --- |
| O=c1[nH]cnc2c1ncn2[C@H]1CC[C@@H](CO)O1 | inactive | inactive | inactive | inactive | inactive | inactive |
| Nc1c(N=Nc2ccc(-c3ccc(N=Nc4cc(S(=O)(=O)O)c5ccccc5c4N)cc3)cc2)cc(S(=O)(=O)O)c2ccccc12 | 35.6 µM (active) | 71 µM (active) | 31.7 µM (active) | 63.3 µM (active) |  |  |
| NC(CO)(CO)CO | inactive | inactive | inactive | inactive | inactive | inactive |
| O=C1OC2(c3ccccc31)c1cc(Br)c(O)c(Br)c1Oc1c2cc(Br)c(O)c1Br | inactive | 20.3 µM (active) and inactive | 5.1 µM (active) and 9.19 µM (active) and 7.76 µM (active) | 29.1 µM (active) |  | inactive |
| C=C1CC[C@H](O)C/C1=C\C=C1/CCC[C@]2(C)[C@@H]([C@H](C)CCCC(C)C)CC[C@@H]12 | inactive | 35.3 µM (active) | 25 µM (active) |  |  |  |
| CCc1nc(N)nc(N)c1-c1ccc(Cl)cc1 | 9.07 µM (active) and 15.9 µM (active) and 13.8 µM (active) | inactive | inactive | inactive |  |  |
| Cc1cccc(C)c1 | inactive and 21.8 µM (active) | 68.6 µM (active) and inactive | inactive | inactive | inactive | inactive |
| CCCCC(CC)C(=O)O (stereo unspecified) | inactive | inactive | inactive and 71 µM (active) | inactive | inactive | inactive |
| O=C(O)c1ccccc1 | 37.4 µM (active) and inactive | 33.3 µM (active) and 3.47 µM (active) and inactive | inactive | 37.4 µM (active) and inactive | inactive | inactive |
| CC(=O)CCC(=O)O | inactive | inactive | inactive | inactive |  |  |
| CN1CCc2cccc3c2[C@H]1Cc1ccc(O)c(O)c1-3 | 45.3 µM (active) and 11.8 µM (active) and 38.9 µM (active) | inactive |  |  |  |  |
| NS(=O)(=O)O | inactive | 73.7 µM (active) and inactive | inactive | inactive | inactive | inactive |
| CC(C)C(=O)Nc1ccc([N+](=O)[O-])c(C(F)(F)F)c1 | 36.6 µM (active) and 63.3 µM (active) | 18.3 µM (active) and 22.4 µM (active) and 7.76 µM (active) | 32.6 µM (active) and 31.7 µM (active) and 15.5 µM (active) | 1.63 µM (active) and 5.03 µM (active) and 2.57 µM (active) |  |  |
| COc1ccc(C(Cl)=C(c2ccc(OC)cc2)c2ccc(OC)cc2)cc1 | inactive | 7.93 µM (active) and 12.6 µM (active) and 4.36 µM (active) | 8.9 µM (active) and 7.96 µM (active) and 7.76 µM (active) | inactive | inactive | inactive |
| COc1ccc2c(c1)c(CC(=O)O)c(C)n2C(=O)c1ccc(Cl)cc1 | 35.8 µM (active) and inactive | inactive | 22.6 µM (active) and 17.8 µM (active) and 13.8 µM (active) | inactive |  | inactive |
| C1CCC(C(CC2CCCCN2)C2CCCCC2)CC1 (stereo unspecified) | 1.1 µM (active) | 24.5 µM (active) | inactive | inactive |  |  |
| CCOC(N)=O | inactive | 60 µM (active) and inactive | inactive | inactive | inactive | inactive |
| Cc1cc(=O)oc2cc(O)ccc12 | inactive | inactive | inactive | 31.7 µM (active) and 25.2 µM (active) and 17.4 µM (active) | inactive | inactive |
| O=S1(=O)OC(c2ccc(O)cc2)(c2ccc(O)cc2)c2ccccc21 | inactive | inactive and 50.2 µM (active) | 3.17 µM (active) and 3.56 µM (active) and 2.45 µM (active) | 25.2 µM (active) and 39.9 µM (active) | inactive | inactive |
| CCCCCCCCCCCC[N+](C)(C)Cc1ccccc1 | 984 nM (active) and 866 nM (active) and 219 nM (active) | 78.1 µM (active) and 34.5 µM (active) and 17.4 µM (active) | 77.2 µM (active) | 34.9 µM (active) and 38.7 µM (active) and 36.3 µM (active) | 1.08 µM (active) and 1.5 µM (active) and 1.07 µM (active) | inactive |
